Compound activity (PubChem BioAssay)
Mdm2 MdmX PPI = human Mdm2/MdmX binding inhibition. O15151+Q00987. SaOS-2 split-luciferase Mdm2/MdmX complementation, luminescence. inhibition, % at 8 µM. 3% of 330,000 active. AID 485346;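 active means inhibition of at least 50% at 8 µM in the primary screen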
Target sequence (O15151 whole entry, looked up): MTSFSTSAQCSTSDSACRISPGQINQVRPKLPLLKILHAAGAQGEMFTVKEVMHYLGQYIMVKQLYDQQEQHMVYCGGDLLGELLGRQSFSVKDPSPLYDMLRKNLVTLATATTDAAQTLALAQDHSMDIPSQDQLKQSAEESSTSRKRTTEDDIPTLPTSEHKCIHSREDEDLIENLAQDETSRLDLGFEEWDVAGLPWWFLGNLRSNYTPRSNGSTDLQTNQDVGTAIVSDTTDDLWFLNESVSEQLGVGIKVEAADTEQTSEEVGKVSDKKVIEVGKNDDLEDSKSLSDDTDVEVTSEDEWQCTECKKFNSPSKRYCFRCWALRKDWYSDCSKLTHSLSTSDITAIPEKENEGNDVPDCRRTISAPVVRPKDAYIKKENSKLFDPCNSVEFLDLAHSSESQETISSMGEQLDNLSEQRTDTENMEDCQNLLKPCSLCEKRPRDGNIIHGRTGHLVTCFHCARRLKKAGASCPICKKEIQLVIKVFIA
Target sequence (Q00987 whole entry, looked up): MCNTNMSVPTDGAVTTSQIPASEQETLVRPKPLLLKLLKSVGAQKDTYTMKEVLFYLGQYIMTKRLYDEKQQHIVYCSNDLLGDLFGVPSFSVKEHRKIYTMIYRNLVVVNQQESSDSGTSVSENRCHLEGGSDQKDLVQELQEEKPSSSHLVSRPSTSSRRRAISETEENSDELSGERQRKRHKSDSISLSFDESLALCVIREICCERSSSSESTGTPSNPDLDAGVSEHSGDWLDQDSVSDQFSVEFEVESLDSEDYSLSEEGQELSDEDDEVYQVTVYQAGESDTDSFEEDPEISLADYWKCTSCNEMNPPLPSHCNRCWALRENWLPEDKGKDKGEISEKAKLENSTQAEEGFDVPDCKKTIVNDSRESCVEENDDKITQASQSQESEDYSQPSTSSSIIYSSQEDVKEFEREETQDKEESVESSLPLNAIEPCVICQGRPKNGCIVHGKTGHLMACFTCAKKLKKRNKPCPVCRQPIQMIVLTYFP
tim23-1 inh = growth inhibitors of tim23-1 mutant yeast. S. cerevisiae tim23-1 growth, BacTiter-Glo luminescence, 24 h. inhibition, % at 20 µM. 1.3% of 330,000 active;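 active means growth inhibition of the mutant yeast at or above 50%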;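 further: temperature-sensitive mutant grown at 25 °C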
TIM10 inh = TIM10 yeast growth inhibition; S. cerevisiae TIM10 strain growth, BacTiter-Glo luminescence, 24 h; inhibition, % at 10 µM; 1.4% of 330,000 active; AID 463195;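 active means inhibition of 40% or more at the single tested concentration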;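 further: wild-type TIM10 isogenic control strain grown at permissive 25 °C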
tim10-1 inh = tim10-1 yeast growth inhibition | S. cerevisiae tim10-1 ts strain growth, BacTiter-Glo, 24 h | inhibition, % at 20 µM | 2.2% of 330,000 active;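 active means inhibition of at least 40%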;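 further: mutant grown at 25 °C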
MPTP block = permeability transition pore inhibition; isolated mouse mitochondria, Ca2+ swelling absorbance, 30 min; inhibition, % at 10 µM; 1.4% of 360,000 active; AID 602449;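 active means inhibition of 50% or more, scaled per plate between neutral and stimulator controls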
Rh123 counter = mitochondrial membrane potential, counter-screen; shares compounds with MPTP block; isolated mitochondria, Rhodamine 123 fluorescence; inhibition, % at 10 µM; 78% of 5,000 active; AID 624504; in the data active means inhibition above about 22%
MPTP swell DR = MPTP inhibition, dose response swelling confirmation; shares compounds with MPTP block; isolated mitochondria swelling, absorbance; AID 651561; IC50, µM; 58% of 780 active; in the data active means IC50 below about 20 µM
MPTP cs DR = counter-screen for mitochondrial permeability transition pore inhibitors, dose response. shares compounds with MPTP block. isolated mitochondria counterscreen, fluorescence read-out. IC50, µM. 49% of 780 active. AID 651564; in the data active means IC50 below about 80 µM
Of the large screens only hits and unclear results are named; the others gave an inactive call (follow-up assays come after a bar, where shown). An excerpt weighted towards active compounds, which were near 6.3% of everything screened.

O=C(O)C1CC(c2ccccc2)=Nc2ccccc2S1 (configuration not stated)	none
COC(=O)C[C@@H]1C=C[C@@H](NC(=O)CN(C)C)[C@@H](CO)O1	none (no result: Mdm2 MdmX PPI, tim23-1 inh, TIM10 inh, tim10-1 inh)
Cc1cc2c(cc1C)-n1nnnc1C(N1CCN(c3ccccc3F)CC1)C(=O)N2 (configuration not stated)	none (no result: Mdm2 MdmX PPI, tim23-1 inh, TIM10 inh, tim10-1 inh)
CCOC(=O)c1c(C)[nH]c(C(=O)OC(C)C(=O)NC2(C#N)CCCCC2)c1C (configuration not stated)	none (no result: Mdm2 MdmX PPI, tim23-1 inh, TIM10 inh, tim10-1 inh)
COc1ccc(C2SCC(=O)N2CCc2ccc(OC)c(OC)c2)cc1 (configuration not stated)	MPTP block 71 | Rh123 counter 33
CC(=O)c1ccc(NC(=O)c2ccc(S(=O)(=O)N3CCCC3)cc2)cc1	none
CC12CCC(=O)C=C1CCC1C2CCC2(C)C(c3csc(N)n3)CCC12 (configuration not stated)	MPTP block 87 (no result: Mdm2 MdmX PPI, tim23-1 inh, TIM10 inh, tim10-1 inh) | Rh123 counter 92
COc1ccccc1/C=C/CN1CCC(n2nccc2NC(=O)CCc2ccccc2)CC1	MPTP block 73.6 | Rh123 counter 108.6
O=[N+]([O-])c1ccc(NN=Cc2cccc3ccccc23)cc1	MPTP block 89 (no result: Mdm2 MdmX PPI, tim23-1 inh, TIM10 inh, tim10-1 inh) | Rh123 counter 71
O=C(Nc1ccccc1)Nc1nc(-c2ccccc2)cs1	MPTP block 84.8 | Rh123 counter 80.0
CN(C)c1ccc(NC(=O)Nc2ccc3snnc3c2)cc1	none
Cc1ccc2c(c1)C1(SC(C)C(=O)N1c1ccc(Cl)cc1)C(=O)N2 (configuration not stated)	none (no result: Mdm2 MdmX PPI, tim23-1 inh, TIM10 inh, tim10-1 inh)
CC(=O)c1ccc(NC(=O)Nc2ccc(S(=O)(=O)N3CCCC3)cc2)cc1	MPTP block 80 | Rh123 counter 93
CN1CCN(C(=O)c2ccc(Cc3cn(C)c4ccccc34)nc2)CC1	none (no result: Mdm2 MdmX PPI, tim23-1 inh, TIM10 inh, tim10-1 inh)
C/C(CCc1ccccc1)=N\NC(=S)NCCc1ccccc1	none
Cc1ccc2nc(Nc3ccc(F)cc3)c3nncn3c2c1	none
CCCCOc1ccc(S(=O)(=O)Nc2cccnc2)cc1	MPTP block 72 | Rh123 counter 59
OC(COc1ccc2cc(Br)ccc2c1)CN1CCCC1 (configuration not stated)	MPTP block 87.6 | Rh123 counter inactive | MPTP swell DR 9.43 | MPTP cs DR inactive
O=C(NCC(O)c1ccc([N+](=O)[O-])cc1)C(c1ccccc1)c1ccccc1 (configuration not stated)	none
Cc1cccc(Nc2nc(N)c([N+](=O)[O-])c(N3CC(C)CC(C)C3)n2)c1 (configuration not stated)	MPTP block 56 | Rh123 counter inactive | MPTP swell DR inactive | MPTP cs DR 63
Oc1ccc(Cl)cc1-c1cc(C(F)(F)C(F)F)nc(-c2ccccc2)n1	MPTP block 90 | Rh123 counter inactive | MPTP swell DR 8.1 | MPTP cs DR <2.5
CC(=O)c1ccc(N2CCN(C(=S)NCc3ccco3)CC2)cc1	none
OC(COc1ccc(OCC(O)CN2CCN(Cc3ccccc3)CC2)cc1)CN1CCN(Cc2ccccc2)CC1 (configuration not stated)	MPTP block 53.7 | Rh123 counter inactive | MPTP swell DR 12.4 | MPTP cs DR 29.6
COc1ccc(CCNC(=O)c2cc([C@@H](NC(=O)OC(C)(C)C)C(C)C)sc2N)cc1OC	none (no result: Mdm2 MdmX PPI, tim23-1 inh, TIM10 inh, tim10-1 inh)
O=c1cc(-c2ccccc2)nc2c(-c3ccccc3)c(C(F)(F)F)[nH]n12	MPTP block 63.6 | Rh123 counter 47.3
OC(CNCc1ccc(Cl)cc1)(c1ccccc1)c1ccc(F)cc1 (configuration not stated)	MPTP block 73 | Rh123 counter inactive | MPTP swell DR 18 | MPTP cs DR 25
O=C1NC[C@H](CCCCN2C[C@H](Cc3ccccc3)N(CCc3ccc(O)cc3)C(=O)C2=O)N(CCC2CCCCC2)C1=O	none (no result: Mdm2 MdmX PPI, tim23-1 inh, TIM10 inh, tim10-1 inh)
Cc1ccc(S(=O)(=O)NCc2ccccc2)cc1C(=O)NCc1ccncc1	none (no result: Mdm2 MdmX PPI, tim23-1 inh, TIM10 inh, tim10-1 inh)
